hgDAF-12 ag – agonists of H. glycines DAF-12 nuclear receptor; hit rate 1.8% among 370,000; activation, % at 6.8 µM; HEK293 GAL4-hgDAF12 UAS-luciferase reporter, agonist luminescence; normalized to butyrate control;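 active means activation above a cutoff set at the mean of all screened compounds plus 3 SD, cut at about 10% in these data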
hcDAF-12 act – H. contortus DAF-12 activation, primary screen; HEK293 hcDAF-12 lit1-tk-luc reporter, luminescence; 0% DMSO, 100% Δ7-dafachronic acid; activation, % at 6.8 µM; hit rate 1.4% among 370,000; AID 652067;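 active means activation above the mean of all tested compounds plus 3 SD, cut at about 5.5% in these data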
DAX1 inh-1 – blocks DAX1 repression of SF-1 activated StAR promoter | inhibition, % at 6.8 µM | hit rate 1.1% among 370,000 | HEK293T StAR-luciferase reporter, SF-1/DAX-1 repression relief;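 active means inhibition above the mean over all tested compounds plus 3 SD, cut at about 3.6% in these data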;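 further: higher inhibition means more luminescence from relief of DAX-1 repression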
DAX1 inh-2 – inhibits human nuclear receptor DAX1; P51843; HEK293 Gal4-DAX1 luciferase reporter, luminescence; inhibition, % at 6.75 µM; hit rate 0.99% among 340,000; AID 504766;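 active means inhibition above the mean over all tested compounds plus 3 SD, cut at about 4.2% in these data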;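 further: inhibition shows as a rise in luminescence from relieved DAX1 repression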
Target sequence (P51843 207-470 limits assumed): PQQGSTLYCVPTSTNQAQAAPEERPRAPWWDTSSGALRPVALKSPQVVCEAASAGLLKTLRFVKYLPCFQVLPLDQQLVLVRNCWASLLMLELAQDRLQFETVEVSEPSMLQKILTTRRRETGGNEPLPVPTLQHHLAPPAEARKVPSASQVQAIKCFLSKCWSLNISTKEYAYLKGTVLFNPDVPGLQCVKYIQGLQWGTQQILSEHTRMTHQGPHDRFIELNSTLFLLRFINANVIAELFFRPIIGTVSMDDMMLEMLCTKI
SMARCA2 activ – increases SMARCA2 function in MMTV reporter cells | MG213 cells, MMTV-luciferase reporter, dexamethasone, overnight | activation, % at 9.1 µM | hit rate 1% among 370,000; in the data active means activation above about 7.8%
ssDAF-12 act – activates DAF-12 receptor from parasite S. stercoralis | HEK293 ssDAF-12/GRIP1 lit1-tk-luc reporter, luminescence; % of 3 µM dafachronic acid response | activation, % at 6.8 µM | hit rate 1% among 370,000;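 active means activation above the mean over all tested compounds plus 3 SD, cut at about 0.9% in these data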
SMARCA2 conf – SMARCA2 activation, confirmation screen; hit rate 30% among 3,500; MG213 cells, MMTV-luciferase with dexamethasone, luminescence, overnight; MG213 cells expressing E1A, Rb sequestered; DMSO wells 0%, reference activator 100%; activation, % at 9.1 µM; shares compounds with SMARCA2 activ;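 active means activation above its plate's cutoff, the mean activation of tested wells plus 3 SD, cut at about 7.9% in these data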
GAL4-VP16 Luc – activates GAL4-VP16 luciferase, flagging SMARCA2 activator hits; shares compounds with SMARCA2 activ; HEK293 GAL4-VP16 pG5luc reporter, luciferase luminescence; scaled: DMSO wells 0%, SAHA wells 100%; activation, % at 9.1 µM; hit rate 41% among 3,500; AID 686939;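 active means activation above the solvent-only control well mean plus 3 SD, averaged across control plates, cut at about 5.2% in these data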
Hits are given with their value; 0 = inactive; - = no result shown. Hits are enriched below; roughly 4.8% of the tested compounds scored in any of these assays.

SMILES	hgDAF-12 ag	hcDAF-12 act	DAX1 inh-1	DAX1 inh-2	SMARCA2 activ	ssDAF-12 act	SMARCA2 conf	GAL4-VP16 Luc
Clc1ccc(-c2nc3ncccn3c2Nc2ccc3c(c2)OCCO3)cc1	0	0	0	0	0	0	-	-
O=C(N/N=C/c1ccc(OCC(=O)N2CCCCC2)cc1)c1ccccc1	0	0	0	0	0	0	-	-
CCOC(=O)c1sc(-c2ccccc2)cc1N	0	0	0	0	9.0	0	0	6.4
CSc1nc(Cc2ccccc2)cc(=O)[nH]1	0	0	0	0	0	0	-	-
CC1CCC2(CCC(=O)N2CCCOC(=O)NC(C)(C)C)CC1 (configuration not stated)	0	0	0	-	0	0	-	-
Cc1cccc(NC(=O)c2ccc(NCC3CCCO3)c([N+](=O)[O-])c2)c1 (configuration not stated)	0	0	0	0	8.1	0	0	0
CC(=O)N1CCOc2ccc(S(=O)(=O)N3CCCC(C)C3)cc21 (configuration not stated)	0	0	0	0	0	0	-	-
CCC(=O)Nc1nnc(Cc2ccccc2)s1	0	0	0	0	0	0	-	-
O=C1Cc2ccccc2C(=O)N1Nc1ccccc1	0	0	0	0	0	0	-	-
COc1cccc(-c2csc(NC3OC(=O)c4c3ccc(OC)c4OC)n2)c1 (configuration not stated)	0	0	0	-	0	0	-	-
CC(C)(C)NS(=O)(=O)c1ccc(NC(=O)Cc2ccccc2[N+](=O)[O-])cc1	0	0	0	0	0	0	-	-
CCN(CC)C(=O)C1=C(C)N(Cc2ccc(F)cc2)C(=O)C(CC(=O)NCc2ccco2)C1 (configuration not stated)	0	0	0	0	8.4	0	0	0
COc1ccc(CCNCCC(=O)Nc2c(C)cc(C)cc2C)cc1OC	0	0	0	0	9.0	0	0	0
CSc1ncc(OCc2ccccc2)c(=O)[nH]1	0	0	0	0	10	0	0	0
Cn1c(N)c(C(=O)COC(=O)c2cc(S(=O)(=O)N3CCOCC3)ccc2F)c(=O)n(C)c1=O	0	0	0	0	36.6	0	9.9	0
O=C(N/N=C/C(Cl)=C\c1ccccc1)c1ccco1	0	0	0	5.8	12	0	0	8.3
COc1cccc(C(=O)Nc2cc(=O)n(C)c(=O)n2C)c1OC	0	0	0	0	8.3	0	0	0
Clc1ccc2c(c1)-c1ccccc1C1=NCCN12	0	0	0	0	16	0	313	0
c1ccc2[nH]c(-c3ccncc3)nc2c1	0	0	0	0	9.5	0	0	0
O=C(/C=C/c1cccs1)Nc1ccc(N2CCOCC2)c(S(=O)(=O)Nc2ccccc2Cl)c1	0	0	0	0	0	0	-	-
CSc1nc(SCCN(C)C)c2c3c(sc2n1)COC(C)(C)C3	0	0	0	0	8.1	0	0	0
COc1ccc(CCNC(=O)c2cc3c(=O)n4ccccc4nc3n(C3CCCCC3)c2=N)cc1OC	0	0	0	0	11.8	0	0	0
Cc1nc(COC(=O)c2c(C)nn(-c3ccccc3)c2C)cs1	0	0	0	0	9.1	0	10	0
COc1ccc([C@H]2CC(=O)C[C@@H](CCn3cc(-c4ccc(F)cc4)nn3)O2)cc1	0	0	0	-	9.6	0	0	0
O=C(NN=C1CCCCCCCCCCC1)c1ccccc1F	12	0	0	0	17	0	0	0
SMILES	hgDAF-12 ag	hcDAF-12 act	DAX1 inh-1	DAX1 inh-2	SMARCA2 activ	ssDAF-12 act	SMARCA2 conf	GAL4-VP16 Luc
O=C(C1CCCN1S(=O)(=O)c1cccc([N+](=O)[O-])c1)N1CCN(c2ccccc2)CC1 (configuration not stated)	0	0	0	-	0	0	-	-
CCOc1ccc(NC(=O)CCNS(=O)(=O)c2ccc3c(c2)oc(=O)n3C)cc1	0	5.9	0	0	8.0	0	0	0
C=CCN=C1NC(CCc2ccccc2)C(C(=O)OC)=C(C)N1C (configuration not stated)	0	0	0	-	0	0	-	-
CCOC(=O)C1(Cc2cccc(OC)c2)CCCN(C(=O)CCc2cccnc2)C1 (configuration not stated)	11.6	0	0	0	9.3	0	0	7.9
Cc1cc(C)cc(NC(=O)CCN2CC(C)OC(C)C2)c1 (configuration not stated)	0	0	0	0	8.4	0	0	0
Cc1[nH]c2ccccc2c1SCCNC(=O)c1ccc(S(=O)(=O)N2CCCC2)cc1	0	0	0	0	0	0	-	-
C=CCOc1c(CNc2cccc(C(=O)O)c2)cccc1OCC	0	0	0	0	0	0	-	-
Cc1ccc(C(=O)c2cnc3cc4c(cc3c2S(=O)(=O)c2ccccc2)OCCO4)cc1	0	0	0	0	9.5	0	0	5.5
CCOC(=O)N1CCN(C(=O)/C(=C/c2ccc(Cl)cc2)NC(=O)c2ccccc2)CC1	0	0	0	0	0	0	-	-
Cc1c(C(=O)OCC(=O)N2CCC(C)CC2)oc2ccccc12	0	0	0	0	9.2	0	0	0
CSc1ncccc1C(=O)Nc1ccc(F)c(F)c1F	0	0	0	0	0	0	-	-
COc1ccc(NC(=O)c2cc(C3CCCCN3C(=O)c3ccc(Cl)cc3)on2)c(C)c1 (configuration not stated)	0	0	0	-	0	0	-	-
Cn1c(N)c(C(=O)COC(=O)c2ccc(Cl)c(S(=O)(=O)N3CCCCC3)c2)c(=O)n(C)c1=O	0	0	0	0	12	0	0	0
C=COC(=O)c1sc2nc(C)cc(C)c2c1N	0	0	0	0	9.3	0	11	0
CC(C)(C)N(Cc1cc2ccccc2[nH]c1=O)C(=O)c1cccc([N+](=O)[O-])c1	0	0	0	0	0	0	-	-
Cc1c(OCC(=O)N[C@@H](Cc2ccccc2)C(=O)O)ccc2c3c(c(=O)oc12)CCC3	0	0	0	0	0	0	-	-
COc1ccc(NC(=O)c2ccc(-c3ccc(-c4noc(C)n4)cc3C)cc2)cc1N1CCN(C)CC1	0	0	0	0	13	0	17	0
Cc1ccc(F)cc1NC(=O)c1c(-c2ccccc2)noc1C	0	0	0	0	0	0	-	-
CC(CN1C(C)CCCC1C)OC(=O)c1ccccc1F (configuration not stated)	0	0	0	0	9.2	0	0	0
COc1ccc(C(=O)Cc2nnc(C)s2)cc1	0	0	0	4.8	9.1	0	0	12
COCC1CCN(Cc2nc(COc3ccccc3)no2)C1 (configuration not stated)	0	0	0	0	8.3	0	0	0
